Data on 73 compounds can be found in PubChem BioAssay.

In assay [1] the test system is transactivating tegument protein VP16 (Human herpesvirus 1). In words: compounds suppressing VP16-driven luciferase signal – cell-based, luminescence, single concentration, counter-screen for SRC2 inhibitor project (AID 652007; in the data active = inhibition above about 36%). As to conditions: cell-based VP16 transactivation luciferase reporter, at 8.9 µM, stronger effect = higher value. For orientation: A counterscreen serves to expose hits that act by an unwanted route or on another target.

The target of assay [2] is Nuclear receptor coactivator 2 (Homo sapiens) (UniProt Q15596). In words: inhibition of GAL4-SRC2 driven luciferase expression – cell-based, luminescence, HEK293, triplicate, confirmation (AID 652008).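 Note: 0% = DMSO-treated cells and 100% = Gossypol at 36 µM.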 The following applies: HEK293 GAL4-SRC2 luciferase reporter, at 8.9 µM, stronger effect = higher value. On the technique in general: Reporter assays use an easily measured gene product as a stand-in for the process of interest.

Unmarked numbers belong to inactive results. Activity calls are given as the source filed them.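 Rule for the calls, unless noted: active = mean inhibition above 46.5%, the solvent-only control mean plus 3 SD; inactive = the rest.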

Usually inhibition stands for the change of the read-out against control, counted positive when it falls.

Nuclear receptor coactivator 2 (Homo sapiens), sequence (Q15596 whole entry, looked up, the tested form may be a part): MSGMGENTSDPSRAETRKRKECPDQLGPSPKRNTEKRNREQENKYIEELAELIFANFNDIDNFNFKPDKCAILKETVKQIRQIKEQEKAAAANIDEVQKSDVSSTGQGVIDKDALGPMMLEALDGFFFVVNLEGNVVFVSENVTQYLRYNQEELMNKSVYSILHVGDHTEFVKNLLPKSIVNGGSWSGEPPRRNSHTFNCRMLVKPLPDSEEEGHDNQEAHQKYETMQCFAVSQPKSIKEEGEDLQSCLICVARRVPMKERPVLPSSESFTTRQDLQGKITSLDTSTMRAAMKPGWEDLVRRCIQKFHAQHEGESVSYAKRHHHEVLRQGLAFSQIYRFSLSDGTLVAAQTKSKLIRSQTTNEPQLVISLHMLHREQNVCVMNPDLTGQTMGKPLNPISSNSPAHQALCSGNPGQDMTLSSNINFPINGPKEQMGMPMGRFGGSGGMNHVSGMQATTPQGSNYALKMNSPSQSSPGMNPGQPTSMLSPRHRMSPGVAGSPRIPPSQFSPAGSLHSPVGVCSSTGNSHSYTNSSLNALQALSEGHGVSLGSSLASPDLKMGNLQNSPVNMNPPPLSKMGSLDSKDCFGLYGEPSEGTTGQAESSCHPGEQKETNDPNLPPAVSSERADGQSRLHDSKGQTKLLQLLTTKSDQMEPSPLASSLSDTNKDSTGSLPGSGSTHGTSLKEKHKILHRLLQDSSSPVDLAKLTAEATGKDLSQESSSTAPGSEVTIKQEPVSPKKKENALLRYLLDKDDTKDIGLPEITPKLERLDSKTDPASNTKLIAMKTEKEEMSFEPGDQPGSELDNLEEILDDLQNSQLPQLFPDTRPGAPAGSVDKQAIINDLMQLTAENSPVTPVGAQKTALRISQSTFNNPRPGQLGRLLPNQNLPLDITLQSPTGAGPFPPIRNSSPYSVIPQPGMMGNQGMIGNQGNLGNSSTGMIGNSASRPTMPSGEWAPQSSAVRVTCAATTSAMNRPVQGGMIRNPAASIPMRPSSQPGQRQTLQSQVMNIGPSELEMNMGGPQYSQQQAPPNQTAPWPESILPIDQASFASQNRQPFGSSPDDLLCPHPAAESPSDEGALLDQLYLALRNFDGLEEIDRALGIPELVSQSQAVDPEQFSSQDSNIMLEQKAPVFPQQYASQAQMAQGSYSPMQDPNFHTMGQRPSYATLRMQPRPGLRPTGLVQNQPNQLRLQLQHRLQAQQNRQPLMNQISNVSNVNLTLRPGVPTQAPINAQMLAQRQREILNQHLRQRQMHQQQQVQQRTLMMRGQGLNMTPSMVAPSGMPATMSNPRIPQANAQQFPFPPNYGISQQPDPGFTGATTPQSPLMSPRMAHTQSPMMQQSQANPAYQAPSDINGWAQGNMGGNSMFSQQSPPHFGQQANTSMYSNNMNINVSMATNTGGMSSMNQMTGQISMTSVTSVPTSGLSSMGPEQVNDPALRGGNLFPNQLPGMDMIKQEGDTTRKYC

Take `Oc1cc2ccccc2cc1-c1nnc2n1-c1ccccc1SC2`: the inhibition was 5.09% in assay [1] and 3.52% in assay [2].

For the compound `CN(Cc1ccc(OC(F)F)cc1)C(=O)c1ccc(S(=O)(=O)N(C)c2ccccc2)cc1`, the figures for the inhibition in assay [1] and in assay [2] were -22.2% and -12.8%, respectively.

As to `O=c1cc(-c2ccc(O)cc2)oc2ccc3ccccc3c12`, the inhibition was 5.39% in assay [1] and 50.8% (active) in assay [2].

Regarding `CC(C)OC(=O)c1ccc(NCc2cc(O)ccc2O)cc1`, the inhibition in assay [1] was 51.7% (active); in assay [2] it was 54.8% (active).

Consider `COc1cc(OC)c(C(=O)C=Cc2ccc(OC)c(OC)c2)c(OC)c1`, for which the inhibition in assay [1] was -5.35%; in assay [2] it was 6.31%.

For the compound `O=C(CCl)Nc1ccccc1C(=O)NCc1ccccc1`, the inhibition in assay [1] was 0.94%; in assay [2], 42.9%.

In the case of `O=C(Nc1ccc2nc3n(c(=O)c2c1)CCCCC3)c1cc([N+](=O)[O-])ccc1F`, the inhibition in assay [1] is 32.1%; in assay [2], 30.4%.

In the case of `CCCCCc1c(C)nc(N2CCc3ccccc32)[nH]c1=O`, the inhibition in assay [1] was -17.3%; in assay [2], 14.9%.

For the compound `O=C1NC(c2ccccc2)Cc2ccncc21` (stereo unspecified), the values for the inhibition in assay [1] and in assay [2] were -6.21% and -28.4%, respectively.

On to `O=C(N/N=C/c1ccc([N+](=O)[O-])o1)c1cc2ccccc2o1`, for which the inhibition in assay [1] is 21.6%; in assay [2], 56.4% (active).

Take `c1ccc(-n2cnc3ccccc32)cc1`: the inhibition in assay [1] was -25.6%; in assay [2] it was 5.17%.

`COc1cc(NC(=O)COC(=O)c2[nH]c(C)c(C(C)=O)c2C)cc(OC)c1`: the inhibition in assay [1] was 9.16%; in assay [2], 15.2%.

On to `O=C(Nc1cccc(-c2cccc(Cl)c2)c1)C1CCN(Cc2ccccn2)CC1`, for which the inhibition is -2.92% in assay [1] and 17.7% in assay [2].

Regarding `O=C(CCCN1C(=O)/C(=C/c2ccccc2Cl)SC1=S)Nc1cccnc1`, the inhibition in assay [1] is -29.3%; in assay [2], -4.66%.

`O=C(Nc1ccc2oc(=O)c(C(=O)O)cc2c1)Oc1ccccc1`: the figures for the inhibition in assay [1] and in assay [2] were -3.08% and 9.66%, respectively.

Consider `COc1cc(OC)cc(C2=Cc3ccc(OC)cc3C(CC(C)=O)N2c2ccc(C#CC3(O)CCCCC3)cc2)c1` (stereo unspecified), for which the inhibition in assay [1] was -2.24%; in assay [2] it was 19.6%.

For the compound `Cc1nc2cc(-c3ccccc3)nn2c(C)c1CCC(=O)NCc1ccco1`, the inhibition in assay [1] was -27.7%; in assay [2] it was 46.5% (active).

On to `CC(C)(C)c1ccc(SCCc2ccncc2)cc1`, for which the inhibition in assay [1] is -28.2%; in assay [2] it was -4.99%.

As to `O=C(CCl)Nc1ccc(-c2ccccc2)cc1`, the figures for the inhibition in assay [1] and in assay [2] were 32.4% and 65.6% (active), respectively.

In the case of `COC(=O)c1ccc(NC(=O)c2nc(S(=O)(=O)Cc3cccc(C)c3)ncc2Cl)cc1`, the inhibition in assay [1] is 46% (active); in assay [2] it was 53.4% (active).

For `Nc1nc(-c2ccccc2)c(N=Nc2cccnc2)s1`, the inhibition was 5.71% in assay [1] and 11.2% in assay [2].

On to `COc1ccc(OC)c(CC(=O)Nc2ccc3c(c2)c(=O)n(C)n3Cc2cccc(C(F)(F)F)c2)c1`, for which the inhibition was -5.16% in assay [1] and -6.44% in assay [2].

For `O=C(c1ccc(CS(=O)Cc2ccc(Cl)cc2)o1)N1CCN(c2ccccn2)CC1` (stereo unspecified), the inhibition in assay [1] was -9.03%; in assay [2], -6.91%.

As for `O=C(c1ccccc1)C(CN1CCCCC1)c1ccccc1` (stereo unspecified), the inhibition in assay [1] was 29.1%; in assay [2], 63.6% (active).

Regarding `Cc1cc(F)ccc1NC(=O)CCc1c(C)nn(-c2ccc(N3CCCCC3)nn2)c1C`, the values for the inhibition in assay [1] and in assay [2] were -53% and 3.56%, respectively.

Regarding `COc1ccc(/C=C2\SC(=S)N(CCCC(=O)N3CCOCC3)C2=O)cc1`, the inhibition in assay [1] is 45.9% (active); in assay [2] it was 35.5%.

As for `O=C1CCCC/C1=C/Nc1ccc2c(c1)OCO2`, the inhibition is -58.7% in assay [1] and -65.5% in assay [2].

For `CC(=O)NCCOc1nc(N2CCCCC2)nc(N2CCCCC2)n1`, the inhibition in assay [1] is 0.94%; in assay [2] it was 12.1%.

As to `CCN1CCCc2cc(CN(CCN3CCOCC3)C(=S)Nc3ccccc3OC)ccc21`, the inhibition in assay [1] is -14.1%; in assay [2], -10.6%.

For the compound `CC(C)N(Cc1ccccc1)C(=S)NCc1ccccc1`, the inhibition in assay [1] is -3.69%; in assay [2] it was -6.45%.

Turning to `O=C(NCc1ccc(Cl)c(Cl)c1)c1cc(C2CCCCN2C(=O)CCc2ccccc2)on1` (stereo unspecified), the inhibition in assay [1] is -6.3%; in assay [2], 12.6%.

For `CN(c1ccccc1)S(=O)(=O)c1ccc(Cl)c(C(=O)Nc2ccncc2)c1`, the inhibition is 0.61% in assay [1] and 29.7% in assay [2].

Take `O=C(Nc1nc2cc3c(cc2s1)OCO3)C1=COCCO1`: the inhibition in assay [1] was 26.7%; in assay [2] it was 70.3% (active).

Regarding `COc1cc(C#Cc2c(-c3cncn3C)n(C)c3ccc(-c4ccc(OC)nc4)cc23)cc(OC)c1`, the results for the inhibition in assay [1] and in assay [2] were -13.2% and -23.7%, respectively.

As for `CCN(CC)S(=O)(=O)c1cccc(-n2c(O)c(C=Nc3ccccc3C(=O)O)c3ccccc3c2=O)c1`, the figures for the inhibition in assay [1] and in assay [2] were -0.6% and 21.9%, respectively.

For `Cc1cc(Cl)n2c(nc3ccccc32)c1C#N`, the inhibition is 4.56% in assay [1] and 28.4% in assay [2].

As to `Cc1nn(C)c(Cl)c1NC(=O)OCc1ccc(Cl)cc1Cl`, the inhibition is 10.8% in assay [1] and 16.2% in assay [2].

On to `O=C(CCCN1C(=O)/C(=C/c2ccccc2)SC1=S)NCCCn1ccnc1`, for which the results for the inhibition in assay [1] and in assay [2] were 35.9% (active) and 26.1%, respectively.

Consider `Cc1ccc(C(=O)/C=C/Nc2ccccn2)cc1`, for which the inhibition is 31.1% in assay [1] and 77% (active) in assay [2].

As for `Cc1ccc(NC(=O)CSc2ncnc3ccccc23)cc1S(=O)(=O)N1CCCCCC1`, the results for the inhibition in assay [1] and in assay [2] were 12.7% and 20.7%, respectively.

`CCn1nc(NS(=O)(=O)c2ccc([N+](=O)[O-])cc2)c2cc3ccc(C)cc3nc21`: the values for the inhibition in assay [1] and in assay [2] were 10.1% and -26.1%, respectively.

For the compound `O=C(NC12CC3CC(CC(C3)C1)C2)C1CC(=O)N(c2ccccc2)C1` (stereo unspecified), the inhibition in assay [1] is 9.52%; in assay [2], -0.38%.

With `CC(=O)Nc1cccc(NC(=O)CSc2nc(C3CC3)nc3ccccc23)c1`, the results for the inhibition in assay [1] and in assay [2] were -2.73% and 27.2%, respectively.

Regarding `Nc1n[nH]c2c1C1(CCCC1)Cc1ccccc1-2`, the inhibition in assay [1] was 1.41%; in assay [2], 10%.

Take `Cc1c(Cl)sn(-c2ccc(Cl)cc2)c1=O`: the inhibition in assay [1] is 76.3% (active); in assay [2], 93.4% (active).

In the case of `CCOc1ccc(C(=O)C(CN2CCOCC2)c2ccccc2)cc1` (stereo unspecified), the inhibition in assay [1] is 14.2%; in assay [2] it was 42.6%.

On to `CC(C)CC(NC(=O)c1ccco1)C(=O)Nc1ccc2c(c1)OCCO2` (stereo unspecified), for which the inhibition was 10.6% in assay [1] and 7.27% in assay [2].

Consider `O=C(N/N=C/c1coc2ccc(Cl)cc2c1=O)c1cc(O)cc(O)c1`, for which the values for the inhibition in assay [1] and in assay [2] were 23.4% and 18.5%, respectively.

Regarding `COc1cc(OC)nc(Nc2nc(C(N)Cc3ccc(F)cc3)cs2)n1` (stereo unspecified), the results for the inhibition in assay [1] and in assay [2] were -4.22% and -0.34%, respectively.

As to `C[C@@H]1C(c2ccc(F)cc2)=NN(c2ccccc2)[C@H]1C(=O)N1CCOC1=O`, the inhibition in assay [1] is -11.2%; in assay [2], -21.5%.

Regarding `COc1ccc(C(C(=O)NC2CCCC2)n2c(CSCCOc3ccccc3)nc3ccccc32)cc1` (stereo unspecified), the inhibition in assay [1] is 43.5% (active); in assay [2], 76.4% (active).

Turning to `CC(=O)C1C(=O)c2c(cccc2[N+](=O)[O-])C1=Nc1cccc(Cl)c1` (stereo unspecified), the inhibition in assay [1] is -60.3%; in assay [2], -35.9%.

For the compound `Cc1nc2ccccc2c2c1C(=O)N(c1ccc(C(=O)O)cc1)C2=O`, the inhibition in assay [1] is -3.24%; in assay [2], -28.2%.

For the compound `C=C(C(=O)c1ccccc1)C(c1ccccc1)C(C)C(=O)c1ccccc1` (stereo unspecified), the results for the inhibition in assay [1] and in assay [2] were 28.8% and 31.4%, respectively.

As to `COc1ccc(-c2csc3ncnc(NCCO)c23)cc1`, the inhibition in assay [1] is 3.39%; in assay [2], 47.1% (active).

For the compound `COc1cccc(/C=C2\SC(=S)N(CCCC(=O)N3CCCCC3CCO)C2=O)c1` (stereo unspecified), the results for the inhibition in assay [1] and in assay [2] were 51.2% (active) and 52.2% (active), respectively.

In the case of `N#CCCN(C(=O)COC(=O)C1CCN(S(=O)(=O)c2ccccc2C(F)(F)F)CC1)c1ccccc1`, the inhibition in assay [1] was 0.12%; in assay [2] it was 11.1%.

As for `O=C(Nc1nnc(SCCN2CCOCC2)s1)C1CC(=O)N(c2ccccc2)C1` (stereo unspecified), the inhibition is 1.56% in assay [1] and -15.8% in assay [2].

Consider `Cc1ccc(Nc2nc(N)nc(CN3CCN(Cc4ccc5c(c4)OCO5)CC3)n2)cc1`, for which the results for the inhibition in assay [1] and in assay [2] were -10.2% and -18.2%, respectively.

For the compound `CCN(CC)c1ccc(/C=C/c2cc(-c3ccccc3)c3ccccc3n2)cc1`, the inhibition in assay [1] is -11.2%; in assay [2], -13.1%.

On to `N#CC1C=Cc2c(ccc3ccccc23)N1C(=O)c1ccccc1` (stereo unspecified), for which the results for the inhibition in assay [1] and in assay [2] were -39.9% and 56.4% (active), respectively.

Take `Cc1ccc(C2(CCNCc3ccco3)CCOC(C(C)C)C2)cc1` (stereo unspecified): the inhibition in assay [1] was -11.6%; in assay [2], -20.8%.

Take `CC(C)c1nnc(NC(=O)c2nc(S(=O)(=O)Cc3ccccc3F)ncc2Cl)s1`: the inhibition in assay [1] was 16.4%; in assay [2] it was 48% (active).

`Cc1ccc(O)c(NC(=O)c2cc([N+](=O)[O-])ccc2Cl)c1`: the values for the inhibition in assay [1] and in assay [2] were 8.71% and 44.2%, respectively.

As for `COc1ccc(CN=C(Nc2ccccc2)SC2CC(=O)NC2=O)cc1` (stereo unspecified), the inhibition in assay [1] was -5.45%; in assay [2], -13.2%.

Take `COc1ccc(OC)c(S(=O)(=O)Nc2ccc3c(c2)OCCO3)c1`: the inhibition in assay [1] is -22.5%; in assay [2], 21.2%.

With `O=C(NCC1COc2ccccc2O1)c1cccc(S(=O)(=O)N2CCN(c3ccccc3)CC2)c1` (stereo unspecified), the inhibition is -4.6% in assay [1] and 5.11% in assay [2].

With `CC(=O)NN1C(=O)/C(=C\c2ccc(Br)o2)SC1=S`, the inhibition was 14.8% in assay [1] and 19.2% in assay [2].

As for `O=C(Nc1ccc2c(c1)OCCO2)NC1(C(F)(F)F)Oc2ccccc2O1`, the inhibition in assay [1] is -12.8%; in assay [2], 43.7%.

Consider `COc1ccc(-n2c(-c3ccccc3)c[n+]3c2CCC3)cc1`, for which the inhibition is 6.63% in assay [1] and 36% in assay [2].

Regarding `COc1cccc(N2CCN(C(=O)c3ccc(CS(=O)c4ccc(Cl)cc4)o3)CC2)c1` (stereo unspecified), the inhibition is 19.7% in assay [1] and 14.5% in assay [2].

For `O=C(CCc1nnc(-c2ccc(-c3ccccc3)cc2)o1)NCCc1ccccn1`, the inhibition in assay [1] is 14.7%; in assay [2] it was 54% (active).

Turning to `CC(C)N(C(=O)[C@H]1C[C@H](CC(=O)NCCc2ccccn2)C(=O)N2CCc3c([nH]c4cc(-c5ccco5)ccc34)[C@]12C)C(C)C`, the inhibition was -4.18% in assay [1] and -6.81% in assay [2].
